Source: PubChem (several laboratories)
Compounds with a hit are over-represented: about 3.4% of the library has one in this group of screens.
ANO1 activ: TMEM16A chloride channel activators or potentiators, primary screen, cell-based, HTS | B-score at 10 µM | HEK293 TMEM16A/YFP-H148Q/I152L, iodide quench fluorescence; hits give low values | Anoctamin-1 (Mus musculus), Q8BHY3 | 340,000 tested, 0.3% active;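 active = fluorescence-ratio B-score plate-corrected deviation score at least 3 library SD below zero, with starting fluorescence score within 5 deviations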;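 also: channel opened by trigger with iodide after compound preincubation; score built on the fluorescence ratio of max minus min over baseline; more negative score means more quench and so TMEM16A activation or potentiation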
ANO1 block: TMEM16A chloride channel inhibitors, primary screen, cell-based, HTS. HEK293 TMEM16A/YFP iodide influx fluorescence, ionomycin. normalized B-score (activity score, 25-100; higher = stronger inhibition) at 10 µM. 310,000 tested, 1.2% active. Anoctamin-1 (Mus musculus), Q8BHY3. AID 588511, 2011;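 active = ratio plate-corrected score three or more library SD toward inhibition, starting fluorescence score within five deviations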;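 also: score derived from kinetic fluorescence span divided by baseline fluorescence per well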
MEKK2wt PB1 HTS: modulators of MEK5 binding to wildtype MEKK2, primary screen, biochemical, multiplex bead flow cytometry, Alexa488-MEK5; Mitogen-activated protein kinase kinase kinase 2 (Homo sapiens), Q9Y2U5; Alexa488-MEK5 binding to MEKK2 WT; actives lie on both sides; binding response (% of control), % at 10 µM; 290,000 tested, 1.1% active; AID 1531, 2009; in the data active = binding response below about 67% or above about 130%
MEKK3 PB1 HTS: modulators of MEKK3-MEK5 PB1 binding, primary screen, biochemical, wildtype MEKK3, multiplex bead flow cytometry, Alexa488-MEK5 | Mitogen-activated protein kinase kinase kinase 3 (Homo sapiens), Q99759 | bead-based flow cytometry, Alexa488-MEK5 binding to MEKK3; actives lie on both sides; 0 = blocked by unlabeled MEK5, 100 = vehicle | binding response (% of control), % at 10 µM | 290,000 tested, 1.4% active | AID 1529, 2009;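 active = binding response more than 3 SD above or below the average of its plate-row segment, actives on both sides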;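 also: Alexa488 bead fluorescence after subtracting the streptavidin-only scavenger bead signal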
NTR1 agonist: agonists of human NTR1, primary screen, imaging, U2OS cells, beta-arrestin-GFP, high content | activation, % at 20 µM | Neurotensin receptor type 1 (Homo sapiens), P30989 | 330,000 tested, 0.17% active | NTR1-U2OS beta-arrestin-GFP spot imaging, agonist mode;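 active = activation at or above 40% of the spot to cytoplasm intensity ratio, with at least 20 cells analyzed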;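 also: 0% = DMSO without peptide and 100% = 100 nM NTR1 peptide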
MEKK2mut PB1 HTS: MEK5 binding signal on mutant MEKK2 PB1, primary screen, biochemical, multiplex bead flow cytometry, Alexa488-MEK5. Alexa488-MEK5 binding to MEKK2 mutant. percent response, % at 10 µM. 290,000 tested, 0.35% active; in the data active = percent response above about 24%, passing the limit was not always enough
TMEM16A reconf: TMEM16A chloride channel inhibitors, confirmation, cell-based, re-confirmation; HEK293 TMEM16A/YFP-H148Q, iodide quench fluorescence; ionomycin added to raise cell calcium; AID 652189, 2013; 2,300 tested, 39% active; inhibition, % at 10 µM; shares compounds with ANO1 block;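 active = mean duplicate percent inhibition, scaled so buffer wells are 0 and the reference blocker 100, over three buffer SD above buffer mean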
TMEM16A Ca cntr: calcium mobilization in TMEM16A/YFP HEK293 cells, confirmation, counter-screen for TMEM16A inhibitor project. shares compounds with ANO1 block. Fluo4 calcium mobilization. calcium response (% of ionomycin), % at 10 µM. 2,300 tested, 2% active;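 active = duplicate-averaged calcium signal over 20% of the ionomycin maximum, relative to buffer baseline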;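 also: each well's signal is peak minus trough fluorescence divided by its pre-addition baseline; 0% = buffer wells and 100% = ionomycin wells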
Parental YFP cnt: iodide YFP quench changes in parental YFP-HEK293, counter-screen for TMEM16A inhibitor project, cell-based. ionomycin. shares compounds with ANO1 block. AID 652233, 2013. 2,300 tested, under 10 active. YFP ratio F(max-min)/F0 at 10 µM;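 active = yellow fluorescent protein signal ratio exceeding the buffer control mean by over 5 SD of those controls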;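 also: ratio is mean of duplicate wells from kinetic YFP trace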
ClC-1 inh: ClC-1 chloride channel inhibition, selectivity assay for TMEM16A inhibitor project, cell-based, voltage-dependent ClC-1; shares compounds with ANO1 block; CHO ClC-1-YFP, iodide influx fluorescence quench; iodide control reads 0, buffer control 100; ratio percent, % at 10 µM; 2,300 tested, under 10 active;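 active = duplicate-mean ratio percent above the mean of iodide-only control wells, which defines zero, plus 5 of their SD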;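 also: higher percent means stronger block of ClC-1 iodide influx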
* marks the source's active call; other numbers are inactive results; i = inactive; · = no result shown.

SMILES	ANO1 activ	ANO1 block	MEKK2wt PB1 HTS	MEKK3 PB1 HTS	NTR1 agonist	MEKK2mut PB1 HTS	TMEM16A reconf	TMEM16A Ca cntr	Parental YFP cnt	ClC-1 inh
CC1=NN(c2ccccc2)C(=O)/C1=C\C=C1\N(C)c2ccccc2C1(C)C	i	i	99	109	6	32	30%*	i	-0.82	4
CCC(CC)c1nnc(NC(=O)CCCN2C(=O)c3ccccc3C2=O)s1	i	i	107	107	0	3	·	·	·	·
COc1ccccc1CN=Cc1[nH]c2ccc(Br)c(Cl)c2c1O	i	i	94	98	-4	-2	16%*	i	-0.9	-8
COc1cc(-c2nc3ccccn3c2/N=C/c2cc(OC)c(O)cc2Cl)ccc1O	i	i	106	105	6	9	·	·	·	·
Fc1ccc(CCNC(=S)Nc2ccc(F)c(Cl)c2)cc1	-4.7*	100*	96	101	16	-4	37%*	i	-1.1	-14
O=C(CCNS(=O)(=O)c1ccc(OC(F)(F)F)cc1)N1CCN(C/C=C/c2ccccc2)CC1	i	25*	113	109	3	9	i	i	-1.1	-4
CC1(C)c2cc(O)ccc2OC1N1CCOCC1 (stereo unspecified)	i	25*	98	104	0	4	i	i	-1	-13
O=C(c1ccccc1F)N1CCN(c2cnn(-c3cccc(Cl)c3)c(=O)c2Cl)CC1	i	i	102	104	0	2	·	·	·	·
OC(CNCC1CCCO1)Cn1c2ccccc2c2ccccc21 (stereo unspecified)	i	i	112	101	0	7	·	·	·	·
Cc1ccc(N/C(N)=N/c2nc(C)cc(N3CCCCC3)n2)c(C)c1	-6.3*	100*	115	103	14	8	62%*	i	-0.92	-29
Cn1c(CNc2nc3ccccc3n2CCN2CCCCC2)nc2ccccc21	i	25*	109	103	1	2	i	i	-0.85	-2
Cn1c(=O)cc(Nc2ccccc2)c2c(=O)n(-c3ccccc3)c(=O)n(-c3ccccc3)c21	i	i	98	99	0	-9	·	·	·	·
COc1cccc(OC)c1C(=O)Nc1ccccc1C(=O)N1CCOCC1	i	100*	85	88	1	-13	i	i	-0.81	-5
CC(C)OC(=O)CC(=O)CSc1nc2c(c(-c3cccs3)c1C#N)CCC2	i	i	105	108	6	27	·	·	·	·
COc1ccc(C(CCNCc2ccc(OC(C)C)cc2)C(C)C)cc1 (stereo unspecified)	i	i	126	102	24	15	·	·	·	·
O=C(NCc1ccccn1)C1(C(F)(F)F)C/C(=C\CCO)CCCO1 (stereo unspecified)	i	i	97	93	0	0	·	·	·	·
O=C(COC(=O)CNC(=O)c1ccc(Cl)cc1)Nc1ncc(C(F)(F)F)cc1Cl	i	i	110	101	0	11	·	·	·	·
COc1ccc(CN2CCN(Cc3ccon3)CC2CCO)c(C)c1C (stereo unspecified)	i	i	103	104	2	-1	·	·	·	·
CN(C(=O)c1ccc(S(=O)(=O)c2cccc(Cl)c2)c([N+](=O)[O-])c1)C1CCCCC1	i	25*	97	95	6	-2	i	i	-1.1	-10
C#CCOCCOCCOCCNc1nc(N2CCN(C(=O)[C@H](CCC(=O)O)n3cc(C(N)Cc4ccc(O)cc4)nn3)CC2)nc(N2CCN(C(=O)[C@H](Cc3ccc(O)cc3)n3cc(C(N)[C@H](C)CC)nn3)CC2)n1 (stereo partly specified)	·	·	76	85	0	2	·	·	·	·
C=CCc1ccc(O)c(-c2ccc(O)c(CC=C)c2)c1	i	100*	104	105	18	1	56%*	i	-0.88	-14
COc1ccccc1C(=O)Nc1ccc2c(c1)nc1n2CCN(Cc2ccccc2)C1	i	i	85	76	7	-8	·	·	·	·
CSc1ccc(C(=O)C2CCCN(C(=O)CCc3c(C)nn(C)c3C)C2)cc1 (stereo unspecified)	i	25*	110	105	0	8	i	i	-0.89	-11
CCCOc1ccccc1NC(=O)c1ccc([N+](=O)[O-])cc1	i	i	93	101	1	-7	·	·	·	·
Cc1ccc(NC(=O)CNc2cccc(C)c2C)c(C)c1	i	100*	·	·	1	·	i	i	-0.82	-10
SMILES	ANO1 activ	ANO1 block	MEKK2wt PB1 HTS	MEKK3 PB1 HTS	NTR1 agonist	MEKK2mut PB1 HTS	TMEM16A reconf	TMEM16A Ca cntr	Parental YFP cnt	ClC-1 inh
Cc1cc(C)cc(NC(=O)c2nnn(Cc3cc(C)ccc3C)c2N)c1	-4.6*	25*	97	97	11	-1	42%*	i	-1.1	-5
COCCN(C(=O)CSc1nnc(-c2ccco2)n1C)c1c(N)n(CC(C)C)c(=O)[nH]c1=O	i	·	·	·	1	·	·	·	·	·
COc1ccc(CCNc2cc(N3CCN(C(=O)c4ccccc4F)CC3)ccc2[N+](=O)[O-])cc1OC	i	25*	·	·	5	·	42%*	i	-0.85	-18
Cc1nc2ccc(F)cc2cc1C(=O)NC(C)C	i	100*	106	100	-1	7	i	i	-1	-9
Cc1ccc(CN2CCC(N3CC(C)OC(C)C3)CC2)cc1 (stereo unspecified)	i	i	104	102	0	9	·	·	·	·
COc1cccc(CNc2cnc3ccccc3c2)c1O	i	25*	101	86	1	6	26%*	i	-0.94	-13
O=C(Nc1ccc(OCC(F)(F)C(F)F)c(C(F)(F)F)c1)c1ccccc1O	i	100*	90	91	7	0	i	i	-0.78	-9
O=C(CSc1ccc(-c2cccs2)nn1)NCCc1ccccc1	i	i	105	110	0	4	·	·	·	·
